Experimental data: PubChem BioAssay AID720519 (National Center for Advancing Translational Sciences (NCATS), 2013)
Records with an inconclusive call do not appear. The source made the active and inactive calls. Calls follow the shape of the dose curve; as a rule, active = well fitted activation curve with a large enough effect; inconclusive = small, poorly fitted or top-dose-only effect; inactive = flat fitted curve, though single readings scatter.

assay: qHTS for Inhibitors of Cell Surface uPA Generation: Confirmatory Assay for Cherry-picked Compounds; conditions: cell surface uPA activity generation, qHTS confirmation; series mostly up to 115 µM; inhibition: at the top concentration; also: 0% is about no effect
Method in brief: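 RAW 264.7 cells at 4000/well, incubated overnight, then treated with compounds. After 24 h at 37 C, viability was read by ATPlite luminescence. An increase in signal indicates blocked uPA-dependent LF entry.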

| SMILES | inhibition |
| --- | --- |
| CCC1(C)NC(=O)N(CC(=O)Nc2sc3c(c2C(N)=O)CCC3)C1=O (stereo not drawn) | 7.12% (inactive) |
| COc1ccccc1CN1CC(C(=O)NCc2cccc(C)n2)CCC1=O (stereo not drawn) | -2.28% (inactive) |
| COc1ccc(NC(=O)c2nn(C)c3c2CS(=O)(=O)c2ccccc2-3)cc1 | -1.07% (inactive) |
| COc1cc(C(=O)N/N=C(\Cc2ncc[nH]2)c2ccccc2)cc(OC)c1OC | 0.667% (inactive) |
| CCN(c1ccc(OC)cc1)S(=O)(=O)c1ccc2c(c1)NC(=O)CS2 | -2.56% (inactive) |
| CCn1c(SC(C)C(=O)NC2CCCC2)nc2cc(S(N)(=O)=O)ccc21 (stereo not drawn) | 6.22% (inactive) |
| COc1ccc(CC(=O)OCC(=O)NNC(=O)c2ccccc2)cc1 | -3.04% (inactive) |
| COc1cc(CN2CCNC(=O)C2CC(=O)NCCCC2CCCC2)cc(OC)c1 (stereo not drawn) | -3.3% (inactive) |
| COC(C[C@H](O)[C@H](C)[C@@H](O)COCc1ccccc1)OC | -2.54% (inactive) |
| COC(/C=C/Nc1ccc(Cl)cc1)=C(C#N)C#N | -0.118% (inactive) |
| COC(=O)C1C(=O)c2c([nH]c(C(=O)OC3CCCCC3)c2C)CC1C (stereo not drawn) | -0.386% (inactive) |
| CCOC(=O)C(CC)n1cnc2c(nnn2-c2ccccc2)c1=O (stereo not drawn) | 0.0418% (inactive) |
| COc1ccc(C(=O)NCCCN2CCOCC2)cc1 | -1.56% (inactive) |
| CC1(NC(=O)CSc2nnc(-c3c[nH]c4ccccc34)n2C2CC2)CCS(=O)(=O)C1 (stereo not drawn) | 1.13% (inactive) |
| CCCCn1c(=NC(=O)c2ccco2)c(C(=O)OCC)cc2c(=O)n3cccc(C)c3nc21 | -1.3% (inactive) |
| CCOc1ccccc1C(=O)NC1CCN(CC(=O)Nc2cc(OC)ccc2OC)CC1 | -0.0474% (inactive) |
| Brc1ccsc1/C=N/Nc1ccccc1 | 3.17% (inactive) |
| CN(C(=O)CCn1c(=S)oc2ccccc21)c1ccc(F)cc1 | 1.34% (inactive) |
| O=C(COc1cccc2ccccc12)NNC(=O)c1cnccn1 | -2.03% (inactive) |
| COCc1cc(C)nc2sc(C(=O)Nc3nccs3)c(N)c12 | -1.16% (inactive) |
| Cc1cccc(Nc2ccc(NCc3ccccc3)nn2)c1 | -2.68% (inactive) |
| CCOc1ccc(NS(=O)(=O)c2coc(C(N)=O)c2)cc1 | -1.56% (inactive) |
| CC1=CC(C)C(C[N+]2(C)CCCCC2)C(C)C1 (stereo not drawn) | -2.55% (inactive) |
